# ELG1 repair inh = ELG1-dependent DNA repair inhibition. HEK293T ELG1-luciferase reporter, luminescence, 16 h; DNA damage induced by 5-fluorouridine. AID 504467. Potency, µM (highest dose often 46.1 µM), for inactives: at the top dose activity change, negative = inhibition, hits mostly inhibitors. 330,000 tested, 2.3% active; note: potency is the fitted concentration of half-maximal effect; nearly all actives have a fitted effect of over 55% in size
#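 Reporter activity after DNA damage by 5-fluorouridine is monitored. Compound-treated cells incubate 16 hr at 37 °C, then ONE-Glo is added for 30 min before luminescence reading.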
# IL-1B inflam inh = inflammasome signaling inhibition, IL-1 beta readout; AID 743279; THP-1 LPS/ATP IL-1B secretion, AlphaLISA, 16 h; hits give low values; 360,000 tested, 4.7% active; activity change, % at 57.5 µM; in the data active = activity change below about -50%; inconclusive = mostly about -30% to -49%
#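 THP-1 cells pretreated 1 hr with compounds (up to 57.5 uM final), then stimulated with LPS (250 ng/mL final) plus ATP (1.25 mM final); secreted IL-1B measured by AlphaLISA after 16 hr, decreased signal indicating inhibition.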
# Giardia killer = Giardia lamblia killing; activity change, % at 7.66 µM, hits read low; Giardia lamblia trophozoite viability; AID 540267; 340,000 tested, 0.15% active; in the data active = activity change below about -80%; inconclusive = between about -30% and that limit;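 note: parasites exposed to compound for two days anaerobically before the ATP read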
#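 Giardia trophozoites, 100 cells per well, were exposed to compounds for 48 hrs at 37 deg C under anaerobic conditions; viability was then read as ATP content by bioluminescence after 15-30 min at room temperature.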
# TDP1 inh = blocks human tyrosyl-DNA phosphodiesterase 1 | Q9NUW8 | recombinant TDP1, AlphaScreen DNA substrate cleavage | Potency, µM (top dose mostly 130 µM), without a hit: top-dose activity change, negative = inhibition, most hits filed as inhibitors | 350,000 tested, 0.28% active | AID 485290; note: potency is the fitted concentration of half-maximal effect; nearly all actives have a fitted effect of over 40% in size
# Target sequence (Q9NUW8 whole entry, looked up): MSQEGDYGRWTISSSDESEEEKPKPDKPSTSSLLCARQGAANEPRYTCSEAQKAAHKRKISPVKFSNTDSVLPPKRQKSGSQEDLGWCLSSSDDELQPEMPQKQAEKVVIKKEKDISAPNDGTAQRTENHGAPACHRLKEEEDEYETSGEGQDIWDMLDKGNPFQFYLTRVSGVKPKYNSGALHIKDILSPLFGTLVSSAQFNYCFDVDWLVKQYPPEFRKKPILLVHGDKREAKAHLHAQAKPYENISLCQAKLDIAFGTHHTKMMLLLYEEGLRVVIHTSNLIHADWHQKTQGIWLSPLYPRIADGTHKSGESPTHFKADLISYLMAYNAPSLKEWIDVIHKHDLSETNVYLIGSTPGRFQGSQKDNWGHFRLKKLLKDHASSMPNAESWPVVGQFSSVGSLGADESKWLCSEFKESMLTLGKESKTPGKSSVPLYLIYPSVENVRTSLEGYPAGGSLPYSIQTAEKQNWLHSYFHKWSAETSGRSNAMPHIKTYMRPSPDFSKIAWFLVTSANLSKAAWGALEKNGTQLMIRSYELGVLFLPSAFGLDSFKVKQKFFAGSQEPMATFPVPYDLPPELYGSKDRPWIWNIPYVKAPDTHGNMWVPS
#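 Signal: AlphaScreen proximity between streptavidin donor and anti-FITC acceptor beads on intact substrate. Reaction: Tdp1 1 nM, substrate 15 nM final, 5 min RT after 15 min compound preincubation.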
# TDP1 cell CPT = growth inhibition of DT40 Tdp1-/-;hTDP1 cells with camptothecin (screen for TDP1 inhibitors); chicken DT40 Tdp1-/-;hTDP1 cells + 20 nM CPT, ATP luminescence, 48 h; Potency, µM (highest dose often 46.2 µM), for inactives: top-dose activity change, negative = growth inhibition, most hits filed as inhibitors; 420,000 tested, 12% active; note: potency is the fitted concentration of half-maximal effect; nearly all actives have a fitted effect of over 55% in size
#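 Chicken DT40 Tdp1-/- cells stably complemented with human TDP1 were seeded at 400 cells/well in medium containing 20 nM camptothecin, exposed to pin-transferred compounds, and grown at 37 °C for at least 48 hr. Viability was read as ATP luminescence.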
# TDP1 cell noCPT = qHTS for Inhibitors of human tyrosyl-DNA phosphodiesterase 1 (TDP1): qHTS in cells in absence of CPT | DT40 Tdp1-/- hTDP1 cells, no CPT, ATP luminescence, 48 h | Potency, µM (titrated, usually from 46.2 µM), inactives show top-dose activity change, negative = growth inhibition, hits mostly inhibitors | 420,000 tested, 15% active | AID 686978, 2013; note: potency is the fitted concentration of half-maximal effect; nearly all actives have a fitted effect of over 55% in size
#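 Growth kinetics read by CellTiter-Glo luminescence after ≥48 hr at 37 °C. Cells: DT40 Tdp1-/- stably carrying human TDP1, 400 per well, compound exposure in the absence of CPT (DMSO vehicle).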
# Active calls of the source: *; ? = inconclusive; / = not tested or not shown; [ ] = another dose, or the depositor's remark. Only some compounds are listed: those with a hit (about 19% of all), similar ones and a draw of the others. Unless noted, calls come from the whole dose curve; as a rule, active = well fitted curve in the direction sought with a large enough effect; inconclusive = small, poorly fitted or top-dose-only effect, or another doubt; inactive = no such curve, though single readings can be large; an effect the other way counts as inactive or inconclusive. % is set by controls: 0 for no effect and ±100 for the full control effect.
SMILES,ELG1 repair inh,IL-1B inflam inh,Giardia killer,TDP1 inh,TDP1 cell CPT,TDP1 cell noCPT
CC(=O)Nc1ccc(S(=O)(=O)Nc2ccc(Cc3ccncc3)cc2)cc1,-20.0%,-4.9,-13.4,4.0%,?,9.2µM*
CCOc1ccc2oc(=O)cc(CN3CCN(C(=O)c4cccc(F)c4)CC3)c2c1,/,/,/,2.3%,?,?
CC1CCCCN1C(=O)CSc1nnc2c(n1)[nH]c1ccccc12 (centres undefined),17.4%,7.2,-3.9,/,-3.4%,-30.0%
CC(=O)Oc1c(-c2ccc(Br)o2)oc2ccccc2c1=O,1.1%,-29.3,12.3,3.7%,25.9µM*,14.6µM*
CC1CCN(S(=O)(=O)c2cc(C(=O)NCc3ccc(F)cc3)n(C)c2)CC1,/,/,/,0.6%,?,?
O=C(NC12CC3CC(CC(C3)C1)C2)c1ccc(Br)o1,14.1%,15.5,7.1,/,-7.6%,?
O=C1CNC(=S)N1CCc1ccc(Cl)cc1,2.4%,-18.0,32.7,2.6%,26.0%,16.4µM*
CCC1=Nc2cc(C(=O)N3CCC(C)CC3)ccc2Sc2ccc(C)cc21,/,/,/,-5.0%,16.4µM*,16.4µM*
Cc1ccc(CNC(=O)CCc2c(C)nc3c4c(C)cc(C)nc4nn3c2C)cc1,/,/,/,2.5%,-18.3%,-25.1%
Cc1ccc(-c2cc(C(=O)NCc3ccco3)no2)cc1,?,-6.6,-11.1,1.1%,-2.1%,-17.9%
NC(CO)(CO)CO,/,/,/,4.9%,-5.2%,-8.9%
COC(=O)c1ccc(N2C(=O)Cc3cc(OC)c(OC)cc3C2c2ccc(F)cc2)cc1 (centres undefined),/,/,/,11.0%,14.6µM*,?
CC(=O)N1CCc2c(sc3c2c(=O)n(-c2ccc(F)cc2)c(=O)n3Cc2cc(C)ccc2C)C1,/,/,/,-2.9%,4.3%,-1.5%
Cc1nc2sccn2c1-c1csc(NCc2ccccc2)n1,-19.2%,-73.3*,4.5,11.3%,16.4µM*,13µM*
O=C(CN1CCN(C(=O)C2CC2)CC1)Nc1cc(C(F)(F)F)cc(C(F)(F)F)c1,22.2%,4.7,-16.8,-0.2%,?,?
O=C(COC(=O)c1cccnc1Cl)NCc1ccco1,8.4%,10.4,-5.3,39.8µM*,19.0%,-3.1%
Nc1nonc1-n1nnc(C(=O)N/N=C/c2cccnc2)c1CSc1ccc(Cl)cc1,-7.7%,1.2,-7.1,5.1%,23.1µM*,?
CCOc1ccccc1CN1CCN(Cc2[nH]c3ccccc3c2C)CC1CCO (centres undefined),-21.8%,-9.4,7.3,-1.2%,?,14.6µM*
COc1cc(C(=O)N[C@H](C(=O)NC2CCCCCC2)C(C)C)cc(OC)c1OC,11.8%,25.1,18.7,2.0%,-8.8%,-25.1%
Cc1nc2ncccn2c1-c1csc(Nc2ccc(N(C)C)cc2)n1,?,?,-11.5,12.0%,0.0052µM*,0.0184µM*
CCOC(=O)N1CCN(C(=O)c2ccc(Cn3c(=S)[nH]c4ccc(Br)cc4c3=O)cc2)CC1,7.3µM*,-63.3*,-26.3,3.2%,5.17µM*,1.03µM*
N/C(=N\NC(=O)Nc1ccccc1)c1ccccn1,?,-13.8,12.6,/,4.6%,1.0%
CN(Cc1ccccc1)C(=O)c1[nH]cnc1C(=O)NC1CCN(C(=O)OC(C)(C)C)CC1,?,14.6,?,3.4%,20.6µM*,?
O=C(CN1C(=O)C2CC=CCC2C1=O)Nc1ccc(OC(F)(F)F)cc1 (centres undefined),23.2%,5.9,11.9,0.7%,?,0.8%
Cc1ccc(/C=C/C(=O)Nc2ccc3nc(N4CCC(C)CC4)cc(C)c3c2)cc1,/,/,/,0.0%,5.8µM*,3.66µM*
CCOC(=O)CCCCCC(=O)Nc1ccc2c(c1)C(=O)N([C@H](C)CO)C[C@@H](C)[C@@H](CN(C)C(=O)CCC(F)(F)F)OCCCC[C@H](C)O2,/,-4.6,/,/,?,-1.5%
